Source: PubChem BioAssay
LMNA splice mod – qHTS Assay for Modulators of Lamin A Splicing; HeLa LMNA splicing GFP/RFP minigene ratio, 48 h; Potency, µM (top dose mostly 46.1 µM), inactives show at the top dose ratio change, negative = inhibition, actives largely listed as inhibitors; 200,000 tested, 0.01% active; active = well fitted inhibition curve with a large enough effect in the signal ratio, with a control signal flat, not every such curve was filed as active; inconclusive = small, poorly fitted or top-dose-only effect, or effect the other way, or a change in a side signal; the % refers to the signal ratio; note: % is set by controls: 0 for no effect and ±100 for the full control effect
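Read-out is the ratio of GFP to DsRed2 object intensity, acquired by 488 nm laser-scanning cytometry on HeLa lamin A-EGFP minigene reporter cells. Compound incubation 48 hrs at 37 °C in Opti-MEM with 2% FBS; DMSO 0.5% final.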
HTT aggregate – qHTS Multiplex Assay to Identify Dual Action Probes in a Cell Model of Huntington: Aggregate Formation (GFP); 220,000 tested, 1.1% active; Potency, µM (top dose mostly 46.1 µM), for the others: top-dose activity change, negative = inhibition, actives largely listed as inhibitors; PC12 HttQ103-GFP aggregates, Acumen cytometry, 40 h; note: % is set by controls: 0 for no effect and ±100 for the full control effect; nearly all actives have a fitted effect of over 60% in size
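Quantitative HTS on tebufenozide-induced (100 nM) PC12 cells stably expressing polyQ103 Huntingtin exon 1–GFP. Reduction of bright GFP aggregates, detected by laser scanning cytometry after lysis, identified actives across the titration.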
ALDH1A1 block – qHTS Assay for Inhibitors of Aldehyde Dehydrogenase 1 (ALDH1A1); Potency, µM (series often up to 75.3 µM), without a hit: at the highest dose activity, negative = inhibition, usual class: inhibitors; 220,000 tested, 7.3% active; Purified ALDH1A1, NADH fluorescence, propionaldehyde substrate; Aldehyde dehydrogenase 1A1 (Homo sapiens), P00352; active = well fitted inhibition curve with a large enough effect, not every such curve was filed as active; inconclusive = small, poorly fitted or top-dose-only effect, or another doubt; inactive = no such curve, though single readings can be large or run the other way;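 note: plate controls were no enzyme wells and a reference inhibitor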
HTT ATP protect – qHTS Multiplex Assay to Identify Dual Action Probes in a Cell Model of Huntington: Cytoprotection (ATP); PC12 HTT-Q103 induced, cytoprotection, ATP luminescence, 40 h; Potency, µM (doses to about 56.4 µM), inactives show cytoprotection (ATP increase), most hits filed as activators; 230,000 tested, 0.14% active; AID 1471, 2008; note: % of control where 0% means no effect; nearly all actives have a fitted effect of over 45% in size
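ATP quantification (ATPlite) reports survival of PC12 cells in which tebufenozide, 100 nM final, switches on Htt exon 1 with 103 glutamines linked to GFP; compounds are titrated.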
HPGD block – qHTS Assay for Inhibitors of HPGD (15-Hydroxyprostaglandin Dehydrogenase). Potency, µM, inactives show at the highest dose activity change, negative = inhibition, usual class: inhibitors. 150,000 tested, 4.3% active. purified HPGD, NADH fluorescence kinetic, PGE2 substrate. 15-hydroxyprostaglandin dehydrogenase [NAD(+)] (Homo sapiens), P15428; active = well fitted inhibition curve with a large enough effect, not every such curve was filed as active; inconclusive = small, poorly fitted or top-dose-only effect, or another doubt; inactive = no such curve, though single readings can be large or run the other way; note: % is set by controls: 0 for no effect and ±100 for the full control effect
Target sequence (P15428 whole entry, looked up): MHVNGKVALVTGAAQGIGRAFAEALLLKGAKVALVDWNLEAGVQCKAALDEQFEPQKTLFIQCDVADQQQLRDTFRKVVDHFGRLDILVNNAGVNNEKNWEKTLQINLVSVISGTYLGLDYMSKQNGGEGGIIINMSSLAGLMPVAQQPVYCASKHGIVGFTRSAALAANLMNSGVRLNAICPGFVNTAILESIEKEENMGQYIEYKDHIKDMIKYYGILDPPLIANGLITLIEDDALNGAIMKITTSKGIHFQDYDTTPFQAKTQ
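NADH formation kinetics: reaction with 30 uM PGE2 and 1 mM NAD+ (final), 20 nM enzyme, Tris-HCl pH 8 with Tween 20, after 15 min compound preincubation at room temperature. Fluorescence change, last versus first of five reads.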
An asterisk follows results filed as active; ? = inconclusive; / = no result given; ! = a repeat was not active; [ ] = dose if it differs, or a comment. Only some compounds are listed: those with a hit (about 8.8% of all), similar ones and a draw of the others. Unless noted, calls come from the whole dose curve; as a rule, active = well fitted curve in the direction sought with a large enough effect; inconclusive = small, poorly fitted or top-dose-only effect, or another doubt; inactive = no such curve, though single readings can be large; an effect the other way counts as inactive or inconclusive. Potency is the fitted concentration of half-maximal effect.

SMILES	LMNA splice mod	HTT aggregate	ALDH1A1 block	HTT ATP protect	HPGD block
COc1cc(-c2noc(C3CC(=O)N(c4cc(C)ccc4C)C3)n2)cc(OC)c1OC (configuration not stated)	-11%[46 µM]	/	/	/	/
COc1ccc(OC)c(C(=O)Cn2c3[n+](c4ccc(C(F)(F)F)cc42)CCCCC3)c1	-27%[46 µM]	?	2%	-19%[10 µM]	/
O=C(OC1CCOC1=O)c1ccc(S(=O)(=O)N2CCCCCC2)cc1 (configuration not stated)	-2%	1%	?	-9%[10 µM]	16µM*
CC1(C)CC(=O)C(C(N)=NC(=O)c2ccccc2)=C(O)C1	/	-9%	10µM*	-24%	/
c1nc(N2CCOCC2)c2cc(-c3ccoc3)ccc2n1	?	/	22µM*	-81%	/
COc1cccc2cc(-c3ccnc(=S)[nH]3)oc12	/	-14%	?	-21%	/
CN(C)C(=O)c1ccc(-c2nc(NCc3cccnc3)c3ccccc3n2)cc1	-10%	/	-1%	-13%	16µM*
Cc1ccc(C(=O)NC(=S)Nc2ccccc2N2CCCC2)cc1[N+](=O)[O-]	?	5%	20µM*	-20%[10 µM]	-12%
COc1ccccc1-n1c(SCC(=O)N2CCc3ccccc32)nc2c(c1=O)SCC2	?	-14%	11µM*	-7%[10 µM]	-21%
Cc1ccc(C(=O)O)cc1-c1ccc(C=C2C(=O)c3ccccc3C2=O)o1	/	6%	5µM*	5%[10 µM]	/
CCCCC/C=C\C/C=C\CCCCCCCC(=O)O[C@@H](CO)COC(=O)CCCCCCCCCCCCCCCCC	/	/	-3%	13%	/
CCOC(=O)C1CCCN(C(=O)c2ccc3c(c2)N(Cc2cccc(Cl)c2)C(=O)c2ccccc2S3(=O)=O)C1 (configuration not stated)	1%[46 µM]	/	/	/	/
C=CCNC(=O)c1ccc(CNS(=O)(=O)c2ccc(NC(C)=O)cc2)cc1	9%	26%	-5%	13%	20µM*
Nc1cc(N)nc(SCC(=O)c2ccccc2)n1	2%	-23%	?	-23%	-29%
CC(=O)c1cccc(NC(=O)CSc2nc3c(=O)n(C)c(=O)n(C)c3n2C)c1	16%[46 µM]	/	/	/	/
CN(C)CCC(=O)c1ccc(Cl)cc1	2%	25%	0.11µM*	4%	16µM*
O=C(O)CN1C(=O)/C(=C\c2cn(CC(=O)N3CCOCC3)c3ccccc23)SC1=S	/	18%	?	/	/
Cc1noc(C)c1COC(=O)c1ccc2c(c1)OCO2	-2%	17%	-16%	3%[4.97 µM]	-24%
Cc1ccc(O)c(C(=O)c2cnc3c(c2)CN(C)C(=O)N3)c1	-14%	?	25µM*	-3%	28µM*
CCc1cc(C(=O)COc2ccccc2F)c(O)cc1O	?	?	?	-2%[1.9 µM]	32µM*
COCCNC(=O)COc1cccc2c1OC(C)(C)C2	/	-5%	5%	-12%	/
CCOc1ccc(S(=O)(=O)Nc2ccc(O)c(Sc3ncn[nH]3)c2)cc1	?	3%	-12%	32%[10 µM]	-11%
Cc1ccccc1N1CCN(Cc2c[nH]c3ccccc23)CC1	?	22µM*	-6%	-53%[10 µM]	-3%
O=C(Cc1ccccc1[N+](=O)[O-])NCc1ccc2c(c1)OCO2	5%	-5%	-2%	-3%[10 µM]	-8%
Fc1ccc(OCc2nc3ccccc3s2)cc1	/	19%	-10%	/	/
SMILES	LMNA splice mod	HTT aggregate	ALDH1A1 block	HTT ATP protect	HPGD block
O=C(c1csc2c1CCCC2)N1CCCCC1	2%	-12%	0%	28%	1.6µM*
Cc1ccc(C(=O)Nc2ccccc2C(=O)O)cc1NC(=O)COc1c(C)cccc1C	10%[46 µM]	10%	8.9µM*	-15%[10 µM]	/
COC(=O)c1sccc1NC(=O)CC1C(=O)NCCN1C(=O)c1ccc(N(C)C)cc1 (configuration not stated)	/	-17%[9.22 µM]	10µM*	0%[10 µM]	/
Nc1nc(CSC(=S)N2CCCCC2)nc(Nc2ccccc2)n1	/	?	25µM*	10%[10 µM]	/
O=C(NCCNc1ccc([N+](=O)[O-])cc1)c1cccc(Br)c1	0%	10%	7.1µM*	/	-9%
CCCCCCCCNc1ncnc2ccccc12	?	/	-3%	-8%	-9%
CN(C)c1ncc2nc(-c3ccc(Cl)cc3)c(=O)n(-c3ccccc3)c2n1	?	/	?	-28%	/
CCC1=C(OC(=O)N(CC)CC)N2C(=O)OC(=NCCOC)[C@]2(C)[C@H]2C1=CC[C@H]1C(=O)N(CC)C(=O)[C@H]12	/	/	-8%	-39%	-2%
O=[N+]([O-])c1ccc(Nc2nc(NC3CCCCC3)nc(N3CCCC3)n2)cc1	/	?	13µM*	-86%	/
CN(C(Cc1ccc(OS(=O)(=O)c2cccc3cnccc23)cc1)C(=O)N1CCN(c2ccccc2)CC1)S(=O)(=O)c1cccc2cnccc12 (configuration not stated)	/	/	14µM*!	-45%	/
COC(=O)/C=C1\OC(c2ccccc2)=CC1=O	?	16%	10µM*	-5%[10 µM]	20µM*
O=C(CN1CCC(c2nc3ccccc3s2)CC1)N1CCCCC1	/	17%	?	-87%	/
CCOc1ccc(-c2cc(C(=O)N/N=C/c3ccc(O)c(OC)c3)[nH]n2)cc1	/	/	?	/	-14%
CCCN=Cc1ccc(O)cc1	?	2%	8.9µM*	-3%[10 µM]	/
Cc1cc(C)c(C)c(S(=O)(=O)N2CCN(C(=O)c3cc(=O)[nH]c4ccccc34)CC2)c1C	?	?	14µM*	-38%	-7%
Cc1noc(C)c1-c1ccc2ncnc(N3CCOCC3)c2c1	10µM*	/	-13%	-54%	/
Cc1ccc(O)c(C(=O)c2cnc3c(c2)COc2ccc(C)cc2-3)c1	?	?	-4%	22%[1.9 µM]	18µM*
Cc1c(-c2ccc(Cl)cc2)c(=O)oc2c(CN3CCOCC3)c(O)ccc12	0%[46 µM]	/	/	/	/
C=CCS/C(N)=N\N=C\c1cc(Br)cc([N+](=O)[O-])c1O	/	-7%[9.22 µM]	7.1µM*	-4%[10 µM]	/
CCc1ccc(CN2CCN(C(=O)c3cccc(OC)c3OC)CC2)cc1	?	7.9µM*	?	5%[10 µM]	-11%
COc1ccccc1OCCCCOc1ccccc1F	9%	11%	5%	2%	-14%
O=[N+]([O-])c1cccc(N/N=C/c2cccc3ccccc23)c1	?	?	?	14%[1.9 µM]	-15%
